Assay results taken from PubChem BioAssay (NCATS).
Inconclusive results are not listed. The source made the active and inactive calls. Calls come from the whole dose curve; as a rule, active = well fitted inhibition curve with a large enough effect; inconclusive = small, poorly fitted or top-dose-only effect; inactive = no such curve, though single readings can be large or run the other way.

Test: Primary qHTS for inhibitors of nuclear receptor binding SET domain protein 2 (NSD2) in an RCH-ACV wild type WT cells (2C) (AID 1645877); note: nearly all actives have a fitted effect of over 70% in size
Conditions: RCH-ACV (leukaemia line) NSD2 WT (2C) viability, CellTiter-Glo, 72 h; series mostly up to 44.9 µM; activity change, negative = cell killing: at the top concentration
% is set by controls: 0 for no effect and ±100 for the full control effect; potency is the fitted concentration of half-maximal effect.

| Compound | activity change, negative = cell killing | outcome | Potency |
| --- | --- | --- | --- |
| CC1CCC2C(C)(C)[C@@H](O)CC[C@]2(C)C12Cc1c(O)cc3c(c1O2)CN(C(CCC(=O)O)C(=O)O)C3=O (some centres undefined) | -12.7% [at 17.3 µM] (inactive) | – | – |
| C[C@H](NC(c1cccc2[nH]c(=O)c(=O)[nH]c12)P(=O)(O)O)c1ccc(Br)cc1 (some centres undefined) | – | inactive | – |
| COC1CC(OC2CCC3(C)C(=CCC4C3C(OC(C)=O)C(OC(=O)/C=C/c3ccccc3)C3(C)C(C(C)O)CCC43O)C2)OC(C)C1OC1CC(OC)C(OC2OC(C)C(OC3OC(CO)C(O)C(O)C3O)C(OC)C2O)C(C)O1 (centres undefined) | -17.6% [at 9.23 µM] (inactive) | – | – |
| CC(NC(=O)C(O)C(C)C)C(=O)NC1C(=O)N(C)CCc2ccccc21 (centres undefined) | -1.39% (inactive) | – | – |
| CC(C)NCC(C(=O)N1CCN(c2ncnc3c2C(C)CC3O)CC1)c1ccc(Cl)cc1 (centres undefined) | – | – | 2.3 µM (active) |
| C=C1CCC2C(C(C)(C)O)CCC2(C)CC(O)C(=C)CCC1O (centres undefined) | – | – | 10.1 µM (active) |
| Cc1[nH]c2ccccc2c1CCNC(=O)c1ccccc1F | – | inactive | – |
| Cc1ccc(NC(=O)c2ccc(CN3CC[C@H](N(C)C)C3)c(C(F)(F)F)c2)cc1Nc1nccc(-c2cncnc2)n1 | – | – | 7.23 µM (active) |
| CC(=O)C12OC(C)(C)OC1CC1C3CCC4=CC(=O)C=CC4(C)C3(F)C(O)CC12C (centres undefined) | – | – | 0.0065 µM (active) |
